Measured values taken from PubChem BioAssay AID2685 (National Center for Advancing Translational Sciences (NCATS), 2010).
Screen size: about 320,000 compounds; about 2,100 (0.66%) were called active. Not shown: some 53% with an inconclusive outcome. Calls come from the whole dose curve; as a rule, active = well fitted inhibition curve with a large enough effect in the signal ratio, with a control signal flat (not every such curve was filed as active); inconclusive = small, poorly fitted or top-dose-only effect, or effect the other way, or a change in a side signal; inactive = flat fitted curve, though single readings scatter; the % refers to the signal ratio. Only a selection was taken, and actives are over-represented in it overall.

assay: qHTS Assay for Lipid Storage Modulators in Drosophila S3 Cells; details: BODIPY lipid droplet fluorescence, 18-24 h, cells fed with added oleic acid; cell number change: measured here: cell count max response; series mostly up to 46.1 µM; lipid storage change, negative = inhibition: at the top concentration;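 for cell number change: cells counted by Cell Tracker Red CMTPX staining in the red channel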; for lipid storage change, negative = inhibition: % is set by controls: 0 for no effect and ±100 for the full control effect
In short: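 Laser-scanning cytometry quantifies lipid droplet accumulation (500–530 nm total intensity; droplet/cell object ratio) in oleic acid-fed (400 uM added) Drosophila S3 cells treated with a concentration series. 20 uM Triacsin C defined 100% inhibition.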
Potency is the fitted concentration of half-maximal effect.

Structure (SMILES)	lipid storage change, negative = inhibition	cell number change	outcome	Potency
O=C(NCc1cccc(Cl)c1)c1cccc(C(F)(F)F)c1	11.6% (inactive)	-1.35%	–	–
O=C1N/C(=N/O)S/C1=C/c1cccnc1	-2.62% (inactive)	16%	–	–
CCOc1cccc(CN2CCC(Oc3ccc(C(=O)NCc4ccccn4)cc3)CC2)c1	–	–	inactive	–
COc1ccccc1NS(=O)(=O)c1ccc2oc(SC(C)C(=O)N3CCNC3=O)nc2c1 (stereo unspecified)	3.7% (inactive)	-7.72%	–	–
CCCOc1ccc(N2C(=O)CC(N3CCN(c4ccc([N+](=O)[O-])cc4)CC3)C2=O)cc1 (stereo unspecified)	–	5.5%	–	2.31 µM (active)
Cc1cc(C)c(OCC(=O)OCC(=O)NC2CCCCCCC2)c(C)c1	–	19.3%	–	1.84 µM (active)
CCOC(=O)[C@@H]1[C@H]2COc3ccccc3[C@H]2N2C(=O)N(c3ccc(C(F)(F)F)cc3)C(=O)[C@]12C	–	21.9%	–	1.46 µM (active)
Cc1cc2nnc(SCC(=O)Nc3cccc(S(=O)(=O)N4CCOCC4)c3)n2c2ccccc12	2.35% (inactive)	5.18%	–	–
COc1ccccc1-[n+]1c(C)cc(/C=C2\Sc3ccccc3N2C)cc1C	–	-16.5%	–	0.082 µM (active)
O=C(NCCc1ccc(F)cc1)Nc1ccc([N+](=O)[O-])cc1	–	18.2%	–	13 µM (active)
COc1ccc(OC)c(NC(=O)CN(Cc2ccc(F)cc2)C2CCCCC2)c1	–	6.76%	–	0.291 µM (active)
O=C(CN1C(=O)c2cccnc2Oc2ccc(Cl)cc21)Nc1ccccc1F	–	-28%	inactive	–
CN(c1ccccc1)S(=O)(=O)c1ccc(C(=O)OCC(=O)N2CCOCC2)cc1	–	–	inactive	–
CSc1nnc(-c2ccccc2)n1C	-1.83% (inactive)	-0.435%	–	–
Cc1cc(OCC(O)CNC(C)(C)C)ccc1Cl (stereo unspecified)	0.716% (inactive)	3.23%	–	–
O=C(O)C1CCCN1C(=O)OCc1ccccc1 (stereo unspecified)	-4.77% (inactive)	12.4%	–	–
Cc1ccc(S(=O)(=O)N(C)C)cc1NC(=O)COC(=O)c1sc2cc(Cl)ccc2c1Cl	–	-27.1%	–	1.46 µM (active)
c1ccc(CN2CCC(N3CCC(N4CCCCCC4)CC3)CC2)cc1	–	-20.6%	–	0.82 µM (active)
C=CCN(C(=O)c1csnn1)C(C(=O)NC1CCCC1)c1ccc(Cl)cc1 (stereo unspecified)	–	-41%	inactive	–
Cn1c(C(=O)OCC(=O)NCC2CCCO2)cc2sccc21 (stereo unspecified)	0.961% (inactive)	0.161%	–	–
Clc1ccc(-c2nnc(N3CCOCC3)o2)cc1	4.05% (inactive)	3.72%	–	–
Cc1ccc(-n2c3c(c(=O)[nH]c2=O)C(C(F)(F)F)(C(F)(F)F)NC(=O)N3)cc1	-27.1% (inactive)	7.3%	–	–
CC(C)Oc1cccc(C(=O)C2CCCN(C(=O)c3ccsc3)C2)c1 (stereo unspecified)	–	-18.6%	–	18.4 µM (active)

Structure (SMILES)	lipid storage change, negative = inhibition	cell number change	outcome	Potency
NC(=O)c1cc(-c2csc(-c3cccnc3)n2)ccc1O	–	5%	–	25.9 µM (active)
Cc1ccc2nc(SCC(=O)N(C)C3CCS(=O)(=O)C3)[nH]c2c1 (stereo unspecified)	–	7.53%	–	1.16 µM (active)
COc1ccc(NCc2nnc(SCC(=O)Nc3ccc(OC)cc3OC)o2)cc1	8.16% (inactive)	8.92%	–	–
CCOc1ccc(N(C(C)C(=O)NC2CCCCCC2)S(C)(=O)=O)cc1 (stereo unspecified)	–	–	inactive	–
CCCCSCCCNC(=S)Nc1ccccc1C	3.97% (inactive)	-6.21%	–	–
CCCC[N+](CC#CCO)(CC#Cc1ccccc1)CCCC	11.3% (inactive)	24.4%	–	–
CCOC(=O)N1CCc2c(sc3nc(SC(C)C)n(N)c(=O)c23)C1	-13.4% (inactive)	-1.6%	–	–
Cc1cc(N2CCN(c3ccccc3)CC2)n2cc(-c3ccccc3)nc2n1	–	0.751%	inactive	–
COc1ccc(OCc2nnc(SCC(=O)NC3CC3)n2C)cc1	16.1% (inactive)	16.2%	–	–
COc1ccc(OC)c(C2=NOC(C(=O)NCc3cccs3)C2)c1 (stereo unspecified)	-0.872% (inactive)	19.5%	–	–
O=C(CN1CCN(S(=O)(=O)c2ccccc2[N+](=O)[O-])CC1)Nc1ccc(N2CCOCC2)cc1	17.1% (inactive)	26.6%	–	–
O=C(CC(NC(=O)c1ccccc1Cl)c1ccccc1)NCCc1ccc(Cl)cc1 (stereo unspecified)	5.66% (inactive)	10.1%	–	–
O=C1ON=C(c2ccccc2)/C1=C/c1cccnc1	-24.6% (inactive)	4.4%	–	–
Cc1ccc(OCc2ccc(C(=O)NCC3CCCO3)cc2)cc1C (stereo unspecified)	–	-8.64%	–	10.3 µM (active)
CCCOc1ccc(C(=O)O)cc1	-24.9% (inactive)	0.594%	–	–
COCCNc1nc(-c2ccccc2)nc2ccccc12	3.19% (inactive)	-1.08%	–	–
CCCCN(C(=O)C1CC(=O)N(c2ccc(C)cc2)C1)c1c(N)n(CCC)c(=O)[nH]c1=O (stereo unspecified)	–	-1.39%	–	20.6 µM (active)
CCC1CCCCN1CCCNC(=O)c1ccc(/C=C2/Sc3ccccc3NC2=O)cc1 (stereo unspecified)	–	-7.79%	–	5.17 µM (active)
O=C(c1c[nH]c(C(=O)C(Cl)(Cl)Cl)c1)c1ccccc1F	-19.6% (inactive)	-11.6%	–	–
CCC(C)(CC(=O)Nc1nccs1)c1ccccc1 (stereo unspecified)	–	7.48%	inactive	–
COc1ccc(OCCCC(=O)Nc2cc([N+](=O)[O-])ccc2C)cc1	–	-3.49%	–	14.6 µM (active)
O=C(c1ccc(-c2ccccc2)cc1)N1CCN(Cc2ccccn2)CC1	4.01% (inactive)	-0.729%	–	–
CC(=O)NNC(=S)NCCc1ccccc1	–	6.47%	inactive	–

Structure (SMILES)	lipid storage change, negative = inhibition	cell number change	outcome	Potency
COc1ccc(C)cc1NC(=O)CCCN1C(=S)NC(C)(C)CC1C (stereo unspecified)	17.4% (inactive)	-1.97%	–	–
COCCN(C(=O)CCC(=O)Nc1cc(C)on1)C(C(=O)NC1CCCC1)c1ccccc1C (stereo unspecified)	7.32% (inactive)	7.81%	–	–
Cc1ccc(C=Nc2ccccc2C(N)=O)o1	8.66% (inactive)	-8.21%	–	–
Cc1c(OC(C)C(=O)N[C@H](C(=O)O)c2ccccc2)ccc2c3c(c(=O)oc12)CCCC3 (stereo partly specified)	-14.4% (inactive)	-8.43%	–	–
O=C(Nc1ccc(Cl)cn1)c1cccc(S(=O)(=O)N2CCCCC2)c1	–	14.3%	inactive	–
CC1Cc2cc(S(=O)(=O)NCc3ccccc3)ccc2N1C(=O)C1CC1 (stereo unspecified)	-7.65% (inactive)	-26.2%	–	–
Fc1ccc(COc2ccc(-c3nnco3)cc2)c(Cl)c1	-21.8% (inactive)	3.42%	–	–
O=C(O)c1ccccc1-n1cnnn1	–	-10.9%	inactive	–
Cn1cccc1CC(=O)N/N=C/c1ccc(Cl)cc1	16.8% (inactive)	-7.57%	–	–
Cc1cccc(NC(=O)c2ccc(-c3ccccc3[N+](=O)[O-])o2)c1	3.52% (inactive)	15.3%	–	–
CC(=O)NC12CC3CC(C1)CC(C(=O)Nc1nc4ccc(S(C)(=O)=O)cc4s1)(C3)C2	4.01% (inactive)	-1.02%	–	–
O=C(N/N=C/c1ccccc1C(=O)O)c1cccc(S(=O)(=O)N2CCOCC2)c1	4.8% (inactive)	10.2%	–	–
Cc1cc(C(=O)Nc2cccc(NC(=O)c3ccco3)c2)ccc1[N+](=O)[O-]	–	-29.7%	–	1.84 µM (active)
O=C(O)CCC(=O)Nc1ccc(/C=C/C(=O)C2CC2)cc1	4.47% (inactive)	0.554%	–	–
O=C1C2C(C(=O)N1CCc1ccccc1)C1C=CC2C12CC2 (stereo unspecified)	–	-11.6%	–	23.1 µM (active)
Cc1ccc(-c2c(C(=O)N/N=C/c3c[nH]c4ccccc34)nnn2-c2nonc2N)cc1	–	-29.2%	–	14.6 µM (active)
COCCNC(=O)CSc1nc2ccccc2c(=O)n1CCC(=O)NCCc1ccc(OC)c(OC)c1	–	-7%	inactive	–
CC(C)(C)OC(=O)N1CCC[C@H]1c1nnc(SCc2ccccc2)o1	7.68% (inactive)	10.4%	–	–
CC(C)CC(=O)Nc1ccc(N2CCOCC2)cc1	-2.97% (inactive)	-6.68%	–	–
CN1[C@@H](CC(=O)c2ccccc2)CCC[C@H]1C[C@H](O)c1ccccc1	4.29% (inactive)	9.08%	–	–
O=C(CCCn1c(=O)c2sccc2n(CC(=O)NCC2CCCO2)c1=O)NCc1ccco1 (stereo unspecified)	8.98% (inactive)	3.33%	–	–
O=[N+]([O-])c1ccc(N2CCN(S(=O)(=O)Cc3ccccc3)CC2)cc1N1CCOCC1	–	–	inactive	–
O=C(c1ccc(C(F)(F)F)cc1)C1CCCN(Cc2cccn2-c2ncccn2)C1 (stereo unspecified)	17.2% (inactive)	20.4%	–	–

Structure (SMILES)	lipid storage change, negative = inhibition	cell number change	outcome	Potency
CCOc1ccccc1NC(=O)Cn1c(=O)oc2cc(Cl)ccc21	6.22% (inactive)	6.12%	–	–
Cc1noc(C)c1COc1ccc(C(=O)NCC2CCCO2)cc1 (stereo unspecified)	-9.48% (inactive)	-13.5%	–	–
CC(C)OCCCNC(=O)C(NC(=O)c1ccc(Cl)cc1)C(C)C (stereo unspecified)	–	4.94%	inactive	–
O=C(CSc1nnc(-c2ccccc2F)o1)N1CCCC1	–	22.6%	–	23.1 µM (active)
CCC(C)c1ccc(OCCN2CCCC2)cc1 (stereo unspecified)	–	7.66%	–	23.1 µM (active)
O=C1c2cccc3cccc(c23)C(=O)N1Nc1ccccc1	-24.6% (inactive)	13.9%	–	–
CCC(CC)NC(=O)Nc1cccc(C)c1C	3.89% (inactive)	-9.81%	–	–
COc1cccc(NC(=O)CCNC(=O)c2ccccc2Cl)c1	-15.6% (inactive)	-13.1%	–	–
CCn1c(O)c(C(C#N)=C2N=c3ccccc3=N2)c2ccccc21	–	24.7%	inactive	–
CCOC(=O)/C(C#N)=C(/C)c1ccc(OC)cc1	–	–	inactive	–
CC(=O)C1=C(O)C(=O)N(CCc2c[nH]c3ccccc23)C1c1ccccc1 (stereo unspecified)	27.1% (inactive)	3.29%	–	–
NC(=O)C1CCN(c2ccc(C(F)(F)F)cc2[N+](=O)[O-])CC1	3.26% (inactive)	–	–	–
COc1ccc(NC(=O)c2cccc(N3C(=O)C4C5C=CC(C6CC56)C4C3=O)c2)cc1 (stereo unspecified)	20.3% (inactive)	8.84%	–	–
COc1ccc(N2C(=O)[C@@H]3Cc4ccccc4CN3C2=O)cc1	13.6% (inactive)	-10.6%	–	–
Cc1ccc(S(=O)(=O)N2CCC(C(=O)OCC(=O)N3CC(=O)Nc4ccccc43)CC2)cc1	-0.226% (inactive)	8.87%	–	–
COc1cc(-c2cc(-c3ccc(N)cc3)[nH]c(=O)c2C#N)cc(OC)c1OC	11.6% (inactive)	28%	–	–
CCS(=O)(=O)n1nc(-c2ccco2)nc1N	0.971% (inactive)	19.9%	–	–
COc1nn(CC(=O)N2N=C(C)CC2(O)C(F)(F)F)cc1[N+](=O)[O-] (stereo unspecified)	7.76% (inactive)	11.8%	–	–
O=C(CCSc1nc(-c2ccc3c(c2)OCO3)cc(C(F)(F)F)n1)NCc1ccccc1	-11.3% (inactive)	-16.9%	–	–
CCOCCCNS(=O)(=O)c1cc2[nH]c3c(c2cc1C)C(=O)CC(C)(C)C3	–	16.9%	inactive	–
O=C(CN1CCN(Cc2ccccc2Cl)CC1)N/N=C/C=C\c1ccccc1[N+](=O)[O-]	15.4% (inactive)	0.435%	–	–
Cc1ccc2cc(CN(Cc3ccco3)C(=S)NCC3CCCO3)c(=O)[nH]c2c1 (stereo unspecified)	7.64% (inactive)	3.25%	–	–
